# Experimental data as given in ChEMBL document CHEMBL3988442, “University of Dundee, Small-Polar-MMV Screening Library” (2021).
# Hit rate of the full screen: of about 48,000 compounds, about 13,000 (27%) showed an effect of 50% or more. This is one part of the list.
# Tested on: Wolbachia pipientis
# Assay: Anti-Wolbachia Cell-Based Screen
# Assay type: functional
# Design: scale not given: in the data most compounds retested in dose-response had high values
# Conditions: 5 µM
row,Structure (SMILES),Percent Effect
1,COc1ccc(C(C)N(C)Cc2c(C(C)(C)C)[nH]c3ncccc23)cc1 (stereo not given),103.1%
2,Cn1cc(-c2nc3c(cc2C(=O)O)CCN(C(=O)C2CC2)CC3)cn1.O=C(O)C(F)(F)F,-6.455%
3,Cc1ccc(-n2c(C)nnc2SCC(O)COCc2ccco2)cc1 (stereo not given),-12.77%
4,Cc1nnc(NC(=O)NCc2ccoc2)s1,74.81%
5,CCC(C)Oc1ccccc1CN1Cc2ncccc2C1=O (stereo not given),3.69%
6,O=C(O)C(F)(F)F.O=C(O)C(F)(F)F.O=C(O)C(F)(F)F.c1cncc(C[C@H]2[C@H](N3CCOCC3)CCN2Cc2nccs2)c1,6.166%
7,COc1ncc(C2(O)CCN(Cc3cc(F)ccc3F)CC2)c(OC)n1.Cl,106.6%
8,CCc1nc(C)ncc1C(=O)N1CCN(CC)c2ccccc21,-9.426%
9,Cc1ncc(CNC2CC(=O)N(CCc3cccc(Cl)c3)C2)n1C (stereo not given),82.2%
10,C[C@@H]1C[C@H]2CN(C(=O)c3cccc4c3OCCO4)C[C@H]2O1,-11.28%
11,Cc1[nH]/c(=N\C(=O)c2csc(NCC(C)C)n2)sc1C,1.657%
12,CC(C)(CNC(=O)C(C)(C)Oc1ccc2c(c1)CCCC2=O)C(N)=O,-6.308%
13,CC(C)Oc1ccc(NCc2ccc([S+](C)[O-])cc2)c(F)c1 (stereo not given),7.808%
14,COCCn1cc(NC(=O)NCC(C)N2CCOCC2)cn1 (stereo not given),-7.646%
15,O=C(CN(Cc1cccnc1)CC1CCCO1)Nc1ccc(F)cc1 (stereo not given),-1.761%
16,Cc1ccc(C(=O)N2CCc3ncnc(C)c3CC2)o1,-4.866%
17,CN1C(=O)CCCC12CCCN(C(=O)c1ccc3c(c1)OCO3)C2 (stereo not given),103.5%
18,CN(C)c1ccc(CCCNC(=O)NCC(O)c2ccsc2)cc1 (stereo not given),3.16%
19,CS(=O)(=O)N1CCC(Oc2ccc(C(=O)NCCC(N)=O)cc2Cl)CC1,-24.14%
20,CCc1ncc(C(=O)N2CCCOC(Cn3cccn3)C2)cn1 (stereo not given),5.482%
21,CNC(=O)c1cnc2n1CCN(C(=O)Cc1ccccn1)C2,-2.51%
22,CCn1c(CN(C)C(C)CSC)nc2c(F)cccc21 (stereo not given),-3.593%
23,CN(C)CCN1CCC2(CCN(C(=O)c3cccc(F)c3)CC2)C1=O.O=C(O)C(F)(F)F,96.95%
24,CCC(Nc1nc(C2CCCC2)nc2c1cnn2C)c1ccncc1 (stereo not given),11.81%
25,O=C(CNC(=O)Nc1c(F)cc(F)cc1-c1ccccc1)NC1CC1,131.5%
26,CNC(=O)[C@H]1C[C@@H]2CN(Cc3ccc(OC)cc3)C[C@H]1O2.O=C(O)C(F)(F)F,98.44%
27,CN(C)C(=O)CN1C[C@H]2CCN(C(=O)c3ccccc3)CC[C@H]2S1(=O)=O,-0.2408%
28,O=C(N1CCCC1)N1CCC(Nc2ccncn2)CC1,4.287%
29,O=C(CN1CC(c2nc(-c3cccs3)no2)C1)NCC1CCCO1.O=C(O)C(=O)O (stereo not given),11.99%
30,CN1N=C(C(=O)NCc2ccc3c(c2)CCCN3C)CCC1=O,13.95%
